Drawing on patent publication US20050118148, “Compositions and methods related to mammalian Maf-A” (published 2005), this text covers binding signal for one sequence.

Chain of RIPE3b1 activator (MafA, endogenous) (Q8CF90 whole entry): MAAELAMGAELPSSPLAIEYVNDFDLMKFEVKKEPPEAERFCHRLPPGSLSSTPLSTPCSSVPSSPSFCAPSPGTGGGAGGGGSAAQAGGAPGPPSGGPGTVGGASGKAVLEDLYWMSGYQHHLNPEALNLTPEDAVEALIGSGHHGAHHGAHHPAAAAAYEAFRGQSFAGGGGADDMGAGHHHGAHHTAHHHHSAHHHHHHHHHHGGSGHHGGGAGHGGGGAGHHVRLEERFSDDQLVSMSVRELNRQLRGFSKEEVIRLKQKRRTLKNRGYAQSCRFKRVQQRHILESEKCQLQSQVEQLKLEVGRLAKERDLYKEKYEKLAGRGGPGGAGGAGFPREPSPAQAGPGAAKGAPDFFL

This assay addresses RIPE3b1 activator (MafA, endogenous) (Mus musculus, UniProt Q8CF90 SEQ:1-359). The assay is described as follows: competition; B4/5 roughly 20-fold more effective competitor than B4. To be noted: protein: extract; tags: beta cell line nuclear extract (betaTC-3, Min6); label: 32P; dsDNA, one strand shown. As to the method: To define the factors associated with B4 and B5 mediated regulation, gel shift experiments were performed with probes spanning B4, B5, and B4+B5 (B4/5) and βTC-3 or MIN6 cell nuclear extracts (FIG. 12). Two common protein-DNA complexes were detected with the B4 and B4+B5 probes (labeled as A and B in FIG. 12B), whereas no binding was found with B5 (data not shown). The binding affinity of B4 and B4/5 for these complexes was determined with the wild type and B4+B5 double mutant site (B4+B5MT) competitors.
AGCTTTCTTTTTGCAAAGCACAGCAT yielded a binding signal of about 20 fold.
